Results taken from PubChem BioAssay (EPA / NIEHS).
Calls of active or inactive are those of the source. The calls were made as follows: active = hit-call score of the fitted dose curve at least 0.9, where 1 is the maximum; inactive = score below 0.9.

assay: ATG_M_06_CIS: Attagene CIS-FACTORIAL HepG2 Assay for M06 Transcription Factor (Internal Marker) (AID 2282950); conditions: HepG2 Attagene CIS-FACTORIAL M06 internal marker reporter; actives raise or lower the signal
Protocol: ATG_CIS is a cell-based, multiplexed-readout assay that uses HepG2, a human liver cell line, with measurements taken at 24 hours after chemical dosing in a 24-well plate.ATG_M_06_CIS is one of 52 assay component(s) measured or calculated from the ATG_CIS assay. It is designed to make measurements of mRNA induction, a form of inducible reporter, as detected with fluorescence intensity signals by Reverse transcription polymerase chain reaction (RT-PCR) and Capillary electrophoresis technology.Data from the assay component ATG_M_06_CIS was analyzed into 1 assay endpoint. This assay endpoint, ATG_M_06_CIS, was analyzed with bidirectional fitting relative to DMSO as the negative control and baseline of activity. Using a type of inducible reporter, measures of mRNA for gain or loss-of-signal activity can be used to understand the background control at the transcription factor-level as they relate to the gene . Furthermore, this assay endpoint can be referred to as a secondary readout, because this assay has produced multiple assay endpoints where this one serves a background control function. To generalize the intended target to other relatable targets, this assay endpoint is annotated to the background measurement intended target family, where the subfamily is internal marker.
Human liver HepG2 cells are transiently transfected with multiple reporter transcription units (MRTUs) in 6-well plates using FuGene 6 reagent (Roche; 3 ml FuGene/1 mg DNA). The MRTU constructs are regulated by a cis-regulating element (promoter). […] A major difference between the CIS and TRANS system is that in CIS activities of endogenous TFs are measured, whereas the TRANS assay evaluates changes in activities of exogenous, chimeric NR-Gal4 proteins. […] At the end of 24 hour incubation, total RNA was isolated using TriZol reagent (Invitrogen). The isolated RNA is then reverse-transcribed using oligo(dT) primer and Mo-MLV reverse transcriptase (Invitrogen) with DNAse I (Ambion) treatment for 30 min. The one-tenth of the produced cDNA was amplified by PCR using Taq DNA polymerase (Invitrogen) and two reporter sequence-specific primers. The PCR products were fluorescently labeled by primer extension with 6-arboxyfluorescein (6-FAM) 5'-labeled reporter sequence-specific primer (2 min at 95 C, 20 s at 68 C and 10 min at 72 C) and these products were digested with 5U of HpaI (New England Biolabs) for 2h at 37 C. The fragments were purified using Qiaquick PCR columns (Qiagen), analyzed on an ABI 3130xL genetic analyzer (Applied Biosystems) with peak positions identified by using a set of X-rhodamine (ROX)-labeled MapMarker1000 molecular weight standards (BioVentures). The raw capillary electrophoresis data was processed using Attagraph software (Attagene).

Structure (SMILES) | outcome | AC50
O=c1nc(O)n(Cl)c(=O)n1Cl | inactive | –
CCCCN(CCCC)C(=S)[S-].CCCCN(CCCC)C(=S)[S-].[Ni+2] | inactive | –
Cc1ccccc1OP(=O)(Oc1ccccc1C)Oc1ccccc1C | inactive | –
O=c1[nH]c2ccccc2n1C1CCN(CCCC(c2ccc(F)cc2)c2ccc(F)cc2)CC1 | inactive | –
CCOC(=O)OC1=C(c2cc(C)ccc2C)C(=O)NC12CCC(OC)CC2 (stereo not given) | inactive | –
CCOP(=S)(OCC)OP(=S)(OCC)OCC | inactive | –
CCCCOC(=O)COC(=O)c1ccccc1C(=O)OCCCC | inactive | –
CCC[CH2][Sn]([Cl])([Cl])[CH2]CCC | inactive | –
COc1nn(C(=O)NS(=O)(=O)c2ccccc2OC(F)(F)F)c(=O)n1C | inactive | –
CC(=O)C(F)(F)C(F)(F)F | inactive | –
BrCc1ccc(Br)cc1 | inactive | –
CC(c1ccc(O)cc1)c1ccc(O)cc1 | inactive | –
CCCCCCCCCCBr | inactive | –
Nc1nc(=S)[nH][nH]1 | inactive | –
c1csc(-c2ccc(-c3cccs3)s2)c1 | inactive | –
[Cl][Sn]([c]1ccccc1)([c]1ccccc1)[c]1ccccc1 | inactive | –
CC(O)(CS(=O)(=O)c1ccc(F)cc1)C(=O)Nc1ccc(C#N)c(C(F)(F)F)c1 (stereo not given) | inactive | –
OC[C@@H](O)[C@H]1O[C@@H]2O[C@H](C(Cl)(Cl)Cl)O[C@@H]2[C@H]1O | inactive | –
O=C(CBr)c1ccc(O)cc1 | inactive | –
CCC[CH2][Sn]([CH2]CCC)([CH2]CCC)[CH2]CCC | inactive | –

Structure (SMILES) | outcome | AC50
Cc1cc(Cl)ccc1O | inactive | –
CCOP(=S)(OCC)SCSc1cc(Cl)ccc1Cl | inactive | –
C=CCN=C=S | inactive | –
C#C[C@]1(O)CC[C@H]2[C@@H]3CCC4=CC(=O)CC[C@]4(C)[C@H]3CC[C@@]21C | inactive | –
Cc1c([N+](=O)[O-])c(C)c([N+](=O)[O-])c(C(C)(C)C)c1[N+](=O)[O-] | inactive | –
O=S1OC[C@@H]2[C@H](CO1)[C@]1(Cl)C(Cl)=C(Cl)[C@@]2(Cl)C1(Cl)Cl (stereo not given in full) | inactive | –
CN(C)[C@@H]1C(=O)C(C(N)=O)=C(O)[C@@]2(O)C(=O)C3=C(O)c4c(O)ccc(Cl)c4[C@@](C)(O)[C@H]3C[C@@H]12 | inactive | –
Oc1ccc(Cc2ccc(O)cc2)cc1 | inactive | –
CC(C)(C#N)N=NC(C)(C)C#N | inactive | –
O=C(Cl)OCCOCCOC(=O)Cl | inactive | –
O=c1[nH]c(=O)n(Cl)c(=O)n1Cl | inactive | –
O=[N+]([O-])c1ccc(Nc2ccccc2)cc1 | inactive | –
c1ccc2sc(SNC3CCCCC3)nc2c1 | inactive | –
O=C/C(Cl)=C(/Cl)C(=O)O | inactive | –
COC(=O)c1cc(Oc2ccc(Cl)cc2Cl)ccc1[N+](=O)[O-] | inactive | –
O=NN1CCOCC1 | inactive | –
Cc1cc(C(C)(C)c2ccc(O)c(C)c2)ccc1O | inactive | –
OC(c1ccc(Cl)cc1)(c1ccc(Cl)cc1)c1cccnc1 | inactive | –
C[C@]12CC[C@@H](O)C[C@@H]1CC[C@@H]1[C@@H]2CC[C@]2(C)C(=O)CC[C@@H]12 | inactive | –
CCCCCCCCCCCCCCC(Br)C(=O)O (stereo not given) | – | 183 µM (active)
